Shown are actives, neighbours in structure and some others; about 0.59% of the full set was active somewhere.
mIDH1 inhibitor = inhibitors of human mutant IDH1 R132H; 0.093% of 390,000 active; Potency, µM (top dose mostly 76.6 µM), without a hit: at the top dose activity change, negative = inhibition, actives largely listed as inhibitors; O75874; IDH1-R132H enzyme, NADPH consumption, diaphorase/resazurin fluorescence; note: potency is the fitted concentration of half-maximal effect; % is set by controls: 0 for no effect and ±100 for the full control effect; nearly all actives have a fitted effect of over 65% in size
Target sequence (O75874 whole entry R132H, stated change not applied): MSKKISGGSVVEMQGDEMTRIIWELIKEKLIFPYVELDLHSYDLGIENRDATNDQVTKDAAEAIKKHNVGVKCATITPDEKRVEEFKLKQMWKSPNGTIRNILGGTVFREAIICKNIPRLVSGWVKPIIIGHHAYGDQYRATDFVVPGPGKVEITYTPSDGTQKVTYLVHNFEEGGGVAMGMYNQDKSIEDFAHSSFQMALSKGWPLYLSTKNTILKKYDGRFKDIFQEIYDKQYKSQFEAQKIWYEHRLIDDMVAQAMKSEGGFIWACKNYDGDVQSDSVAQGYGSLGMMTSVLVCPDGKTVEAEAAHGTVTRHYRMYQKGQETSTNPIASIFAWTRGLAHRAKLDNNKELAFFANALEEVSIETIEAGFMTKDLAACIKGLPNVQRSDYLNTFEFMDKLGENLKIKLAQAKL
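IDH1-R132H (0.5 ug/mL dispensed) in pH 7.5 Tris buffer was preincubated 30 min with compound, then given a substrate mix of 0.016 mM NADPH and 2 mM alpha-KG for 80 min at room temperature; remaining NADPH was read by diaphorase/resazurin fluorescence.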
LDHA block = blocks human lactate dehydrogenase A; purified LDHA, NADH/diaphorase-resazurin fluorescence; active compounds read low; activity change, % (values are at about 110 or 230 µM); AID 1347041; P00338; 0.15% of 480,000 active; in the data active = activity change below about -30%; inconclusive = mostly about -25% to -30%;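 note: plate controls were DMSO wells for no effect and wells without enzyme for full effect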
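Enzyme activity of human lactate dehydrogenase 5 (2 nM; 0.06 mM NADH, 0.2 mM pyruvate, 5 min, RT) is measured via a resazurin/diaphorase fluorescence readout of residual NADH.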
Vif-APOBEC3G blk = Vif-A3G binding inhibition. Q9HC16. HeLa A3G-eYFP + Vif (tagged APOBEC3G with the HIV-1 protein that degrades it), YFP fluorescence, overnight. Potency, µM (titrated, usually from 46.1 µM), for the others: top-dose activity, negative = active, usual class: inhibitors. 0.076% of 410,000 active. AID 602310; note: potency is the fitted concentration of half-maximal effect; % is set by controls: 0 for no effect and ±100 for the full control effect; nearly all actives have a fitted effect of over 60% in size
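HeLa cells stably expressing Vif and C-terminally eYFP-tagged A3G, seeded overnight at 37 deg C, then exposed to compound by pintool overnight at 37 deg C. Rise in yellow fluorescence (Ex 488/Em 500-530, Acumen) marks blocked Vif-driven A3G degradation.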
Vif-APOBEC3F blk = blocks the Vif interaction with APOBEC3F | HeLa A3F-eYFP + Vif (tagged APOBEC3F with the HIV-1 protein that degrades it), YFP fluorescence increase | Potency, µM (titrated, usually from 46.1 µM), inactives show at the top dose activity, negative = active | 0.2% of 390,000 active | AID 602313; note: potency is the fitted concentration of half-maximal effect; % of control where 0% means no effect; nearly all actives have a fitted effect of over 65% in size
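Fluorescence increase (Ex 488/Em 500-530) after overnight compound treatment at 37 deg C flags inhibition of Vif-driven A3F-eYFP loss in stable HeLa A3F-eYFP/Vif cells seeded overnight beforehand.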
PINK1 expr mod = modulators of PINK1 expression; PINK1 immunofluorescence, high-content cytometry, 24 h; Potency, µM (top dose mostly 76.6 µM), for the others: at the highest dose activation (PINK1 increase), actives largely listed as activators; 0.2% of 410,000 active; AID 624263; active = well fitted activation curve with a large enough effect; inconclusive = small, poorly fitted or top-dose-only effect; cell line not stated here; note: potency is the fitted concentration of half-maximal effect; % of control where 0% means no effect; nearly all actives have a fitted effect of over 65% in size
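Decision-based qHTS: stable cells, 24 h exposure to five compound concentrations, CCCP as control. Fixed cells stained for PINK1 plus nuclear, mitochondrial and cell markers, cytometer read.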
PTHR1 ag = activates the human parathyroid hormone receptor PTHR1 | Q03431 | HEK293 GP2 PTHR1 cells, GloSensor cAMP luminescence, 1 h | Potency, µM (highest dose often 115 µM), for inactives: at the top dose activation, usual class: activators | 0.075% of 410,000 active; note: potency is the fitted concentration of half-maximal effect; nearly all actives have a fitted effect of over 55% in size
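HEK-293-derived GP2 cells expressing PTHR1 and a GloSensor cAMP reporter, 3,000/well, plated overnight, given luciferin plus IBMX (each 0.5 mM as added) for 1 h at 37 °C, then compound for 1 h at 37 °C. Luminescence was read after 15 min at room temperature.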
Resorufin autofl = autofluorescence interference, mutant IDH1 hit counter-screen. Resorufin detection reagent fluorescence interference, cell-free. inhibition of signal, % at 51.2 µM. shares compounds with mIDH1 inhibitor. 750 tested, under 10 active. AID 623980;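 note: 0% = wells with normal resorufin and full inhibition = wells lacking resorufin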
IDH1 WT = inhibits human wild-type IDH1, mutant selectivity check; shares compounds with mIDH1 inhibitor; WT IDH1 enzyme, NADPH diaphorase/resazurin fluorescence; Potency, µM (highest dose often 115 µM), without a hit: top-dose activity change, negative = inhibition, most hits filed as inhibitors; 9% of 750 active; AID 623995;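 note: potency is the fitted concentration of half-maximal effect; 0% = full WT IDH1 enzyme control and full inhibition = no enzyme wells; nearly all actives have a fitted effect of over 55% in size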
Target sequence (O75874 whole entry, looked up): as the sequence (O75874 whole entry R132H, stated change not applied) above, with H132R counted along it
IDH1 R132H conf = inhibits human mutant IDH1 enzyme in cherrypick confirmation; AID 624002; 83% of 750 active; IDH1 R132H enzyme, NADPH diaphorase/resazurin fluorescence; shares compounds with mIDH1 inhibitor; Potency, µM (doses to about 76.6 µM), inactives show at the top dose activity change, negative = inhibition, hits mostly inhibitors; note: potency is the fitted concentration of half-maximal effect; nearly all actives have a fitted effect of over 50% in size
* hit, by the source's call; [ ] = remark or other dose. Unless noted, calls come from the whole dose curve; as a rule, active = well fitted curve in the direction sought with a large enough effect; inconclusive = small, poorly fitted or top-dose-only effect, or another doubt; inactive = no such curve, though single readings can be large; an effect the other way counts as inactive or inconclusive.

Screening O=C(O)CSCC(=O)N(Cc1ccccc1)c1nc(-c2ccccc2)c(-c2ccccc2)s1 returned mIDH1 inhibitor inconclusive, LDHA block -1, Vif-APOBEC3G blk -2%, Vif-APOBEC3F blk 0%, PINK1 expr mod -1%, PTHR1 ag inactive, Resorufin autofl 3, IDH1 WT 5% and IDH1 R132H conf 40µM*.
For C/C(=C\c1c[nH]c2ccccc12)[N+](=O)[O-] the results were LDHA block 0.
Screening CCOc1ccc(C2c3c(-c4ccccc4O)n[nH]c3C(=O)N2Cc2ccncc2)cc1 (stereo unspecified) returned mIDH1 inhibitor inconclusive, LDHA block -5, Vif-APOBEC3G blk -14%, Vif-APOBEC3F blk -11%, PINK1 expr mod 7%, PTHR1 ag inactive, Resorufin autofl -5, IDH1 WT 1% and IDH1 R132H conf 40µM*.
Cn1c(=O)c2c(-c3ccccc3)n3c(c2n(C)c1=O)C(c1cc(Cl)ccc1O)Nc1ccccc1-3 (stereo unspecified) was read as mIDH1 inhibitor 40µM*, LDHA block -2, Vif-APOBEC3G blk -3%, Vif-APOBEC3F blk 0%, PINK1 expr mod 2%, PTHR1 ag -29%, Resorufin autofl -4, IDH1 WT 5% and IDH1 R132H conf 14µM*.
`Cc1ccc2c(CCN)c(C)[nH]c2c1C` gave LDHA block 1.
For CC[C@@]1(O)C(=O)OCc2c1cc1n(c2=O)Cc2cc3c(N)cccc3nc2-1 the results were mIDH1 inhibitor 9%, LDHA block 16, Vif-APOBEC3G blk 7%, Vif-APOBEC3F blk 3%, PINK1 expr mod 0% and PTHR1 ag 45µM*.
CN1C(=O)/C(=C\c2ccc(N3CCCCCC3)cc2)C(=O)NC1=S was read as mIDH1 inhibitor 46µM*, LDHA block -2, Vif-APOBEC3G blk 0%, Vif-APOBEC3F blk inconclusive, PINK1 expr mod 2%, PTHR1 ag -20%, Resorufin autofl -12, IDH1 WT -4% and IDH1 R132H conf 22µM*.
For CC1=Nc2ccccc2/C1=C/c1c(O)[nH]c(=O)[nH]c1=O the results were mIDH1 inhibitor 1%, LDHA block 0, Vif-APOBEC3G blk -7%, Vif-APOBEC3F blk -9%, PINK1 expr mod 0% and PTHR1 ag -10%.
Screening CCCCOc1ccc(CC2C(=O)N(C)C(=O)N(C)C2=O)cc1 returned mIDH1 inhibitor inconclusive, LDHA block 3, Vif-APOBEC3G blk -6%, Vif-APOBEC3F blk -22%, PINK1 expr mod 0%, PTHR1 ag inactive, Resorufin autofl -1, IDH1 WT 114% and IDH1 R132H conf 45µM*.
For Cc1sc2c(c1C)C(c1ccc(F)cc1)=NCC(=O)N2CC(=O)Nc1ccc(F)cc1F the results were LDHA block 15.
For O=C1NC(=O)C(=Cc2ccc(-c3ccc(Cl)cc3)o2)C(=O)N1 the results were mIDH1 inhibitor inconclusive, LDHA block -9, Vif-APOBEC3G blk -16%, Vif-APOBEC3F blk -9%, PINK1 expr mod 1%, PTHR1 ag -47%, Resorufin autofl 3, IDH1 WT 2% and IDH1 R132H conf 40µM*.

Screening results: PubChem BioAssay, National Center for Advancing Translational Sciences (NCATS)
